Screens (PubChem BioAssay)
Sampled rows, rich in hits. Any-hit rate of the full collection: about 3.3%.
RE007 growth inh: qHTS Assay for Inhibitors of the HIV-1 protein Vpr. S. pombe RE007 Vpr strain, BacTiter-Glo ATP luminescence, 24 h. Potency, µM (top dose mostly 92.2 µM), inactives show top-dose activity change, negative = less growth, hits mostly inhibitors. 0.21% of 360,000 active; active = well fitted falling curve with a large enough effect; inconclusive = small, poorly fitted or top-dose-only effect; inactive = no such curve, though single readings can be large or run the other way; also: % is scaled to controls: 0 for no effect and ±100 for the full control effect; nearly all actives have a fitted effect of over 50% in size
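Fission yeast RE007 carrying one integrated HIV-1 vpr copy, seeded at OD 0.01 in PMG+AL medium with 23 nL pinned compound. Grown 24 h at 30 degrees; viability read by BacTiter-Glo luminescence after 5 min.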
NS1 inh: qHTS Assay for Inhibitors of Influenza NS1 Protein Function. Potency, µM (top dose mostly 46.1 µM), inactives show top-dose activity, positive = more growth. AID 2326, 2010. 0.4% of 270,000 active; calls by dose curve; also: actives are rising curves; nearly all actives have a fitted effect of over 50% in size
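S. cerevisiae expressing influenza A NS1, grown in glucose, washed, then diluted 1:100 into pH 6.0 -URA galactose medium with 23 nl compound. Growth recovery read as OD600; NS1-free strain serves as control.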
Sm TGR inh: qHTS Assay for the Inhibitors of Schistosoma Mansoni Peroxiredoxins; Schistosoma mansoni thioredoxin glutathione reductase (TGR), Q962Y6; purified TGR, DTNB reduction, TNB absorbance 405 nm; Potency, µM (top dose mostly 114 µM), inactives show at the highest dose activity change, negative = inhibition, usual class: inhibitors; 3% of 360,000 active; also: % is scaled to controls: 0 for no effect and ±100 for the full control effect; nearly all actives have a fitted effect of over 60% in size
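First, TGR (20 nM dispensed) and NADPH were mixed with compound. Second, a 15 min room-temperature incubation followed. Third, further NADPH and then DTNB were added to start the reaction. Finally, TNB absorbance was monitored kinetically.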
LmPK inhibitor: qHTS Assay for Inhibitors of Leishmania Mexicana Pyruvate Kinase (LmPK). Q27686. purified LmPK, Kinase-Glo ATP luminescence, 1 h. Potency, µM (top dose mostly 57.5 µM), for the others: at the highest dose activity change, negative = inhibition, usual class: inhibitors. 0.37% of 290,000 active. AID 1721, 2009; also: % is scaled to controls: 0 for no effect and ±100 for the full control effect
Target sequence (Q27686 whole entry, looked up): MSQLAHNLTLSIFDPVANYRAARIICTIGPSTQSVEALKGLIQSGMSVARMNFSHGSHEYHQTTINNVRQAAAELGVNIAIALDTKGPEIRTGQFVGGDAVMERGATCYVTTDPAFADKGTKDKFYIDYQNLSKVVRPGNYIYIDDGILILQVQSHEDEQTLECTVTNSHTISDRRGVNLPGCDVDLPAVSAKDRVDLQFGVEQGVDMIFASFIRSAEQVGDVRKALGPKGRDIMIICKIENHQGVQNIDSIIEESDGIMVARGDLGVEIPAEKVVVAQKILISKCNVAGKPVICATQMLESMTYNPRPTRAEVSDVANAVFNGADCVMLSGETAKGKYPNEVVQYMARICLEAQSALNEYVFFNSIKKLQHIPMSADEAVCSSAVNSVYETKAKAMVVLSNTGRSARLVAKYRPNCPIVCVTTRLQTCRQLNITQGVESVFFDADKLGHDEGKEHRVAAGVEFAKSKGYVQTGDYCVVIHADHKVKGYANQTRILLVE
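0.1 nM LmPK, 0.5 mM PEP, 0.1 mM ADP; 50 mM imidazole pH 7.2, 7 mM MgCl2, 50 mM KCl; 1 h RT. Kinase-Glo luminescence readout, normalized to no-enzyme (full inhibition) and uninhibited wells.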
SARS PLpro yeast: qHTS of Yeast-based Assay for SARS-CoV PLP | 0.19% of 330,000 active | S. cerevisiae expressing SARS-CoV PLpro, growth rescue | Potency, µM (titrated, usually from 32.9 µM), for the others: top-dose activity, positive = growth rescue, most hits filed as activators; calls by dose curve; also: 0% is about no effect; nearly all actives have a fitted effect of over 55% in size
Tb PYK inh: qHTS of Trypanosoma Brucei Inhibitors; 0.12% of 410,000 active; Potency, µM (doses to about 76.8 µM), for the others: at the top dose activity, negative = inhibition, usual class: inhibitors; pyruvate kinase (Trypanosoma brucei), Q57TT1; TbPYK enzyme, Kinase-Glo Plus ATP luminescence, 45 min; also: % is scaled to controls: 0 for no effect and ±100 for the full control effect; nearly all actives have a fitted effect of over 50% in size
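T. brucei PYK with substrate was exposed to pin-transferred compounds across a concentration series, then started with 130 uM ADP (final). After 45 min at room temperature, Kinase-Glo Plus luminescence was read, normalized and curve-fitted.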
Active calls of the source: *; ? = inconclusive; . = no result given; [ ] = another dose, or the depositor's remark. Unless noted, calls follow the shape of the dose curve; as a rule, active = well fitted curve in the direction sought with a large enough effect; inconclusive = small, poorly fitted or top-dose-only effect, or another doubt; inactive = no such curve, though single readings can be large; an effect the other way counts as inactive or inconclusive. Potency is read from the fitted curve at half-maximal effect.

SMILES | RE007 growth inh | NS1 inh | Sm TGR inh | LmPK inhibitor | SARS PLpro yeast | Tb PYK inh
COc1ccc(-c2cc(-c3ccc(OC)cc3)[nH]n2)cc1 | -23.6% | -61.0% | 8.7%[11.4 µM] | 15.5% | -10.4% | 0.9%
CCOC(=O)N1CCC(N2CCN(Cc3ccccc3)C(CCO)C2)CC1 (configuration not stated) | -28.4% | 3.8% | 15.8µM* | 5.2% | 0.5% | -3.7%
Cc1cc(C)c(S(=O)(=O)NCCc2cc3ccc(C)cc3[nH]c2=O)c(C)c1 | . | . | 3.8% | . | . | 0.5%
CCOc1cc(C(Nc2cc(C)ccn2)c2ccc3cccnc3c2O)ccc1OC (configuration not stated) | . | . | 0.282µM* | . | . | 53.6%
Cc1ccc(-n2c(Cc3cccn3C)nnc2SCC(N)=O)cc1 | 4.0% | 0.9% | -10.4% | 0.7% | -3.3% | 2.3%
C(=C\c1ccccc1)/CSc1nnc(-c2ccccn2)n1Cc1ccco1 | -18.9% | -46.7% | 35.5µM* | -1.6% | -11.5% | -14.5%
C[C@H]1Cc2c(COc3ccccc3)nc3c(c2CO1)CN(C(=O)c1ccco1)CC3 | . | . | . | 3.2%[11.5 µM] | . | .
COC(=O)[C@@]1(Cc2ccc(F)cc2)[C@H]2c3cc(C(=O)N4CCCC4)n(CCc4ccc(OC)c(Br)c4)c3C[C@H]2CN1C(=O)c1ccccc1 | 1.9% | . | . | . | . | 1.6%
COc1ccc(Br)cc1[C@H]1[C@@H]2C=CCC[C@@]2(C)C(=O)N1Cc1ccccc1 | 14.2% | -65.3% | -7.0% | 2.6% | -18.3% | 3.1%
Cc1ccc(C)c(N2CCN(C(=O)CCc3c(C)nn(-c4ccc(N5CCCC5)nn4)c3C)CC2)c1 | . | . | -3.3% | . | . | -1.1%
Cc1ccc(N2C(=O)[C@@H]3C(c4cccnc4)=NO[C@@H]3C2=O)c(C)c1 | 8.6% | 0.6% | ? | 3.0% | 0.2% | -2.7%
Cc1ccc(/C=N/n2c(-c3ccco3)n[nH]c2=S)cc1 | -13.7% | 0.6% | 4.5% | -2.2% | 3.4% | ?
CCc1ccccc1NC(=O)Cn1c(=O)nc(-c2ccccc2)c2ccccc21 | . | . | -4.1% | . | . | 2.6%
COc1cc(CN2CCc3ccccc3C2)ccc1O | -1.8% | 4.5% | 20µM* | -1.1% | -0.4% | -6.3%
CC(C)OC(=O)CSc1nc(N)c(C#N)cc1C#N | -10.2% | -2.1% | 5.6% | 0.6% | -0.7% | -3.1%
O=C(Nc1nnc(-c2ccco2)s1)c1ccccc1 | -11.3% | -49.7% | 25.1µM* | -19.4% | -7.8% | -7.3%
COc1cc(CN2CCN(Cc3ccc(SC)cc3)CC2)cc(OC)c1O | -28.0% | -1.1% | 10µM* | -10.4% | 0.7% | -3.9%
Cc1ccc(S(=O)(=O)CCC(=O)Oc2ccc(-c3nnco3)cc2)cc1 | 29.5% | . | 20µM* | . | 1.7% | -4.8%
CCCCOc1ccc(C(O)(CCC)CCN2CCOCC2)cc1 (configuration not stated) | -6.6% | 0.5% | 39.8µM* | 1.7% | 0.3% | -5.2%
CCOC(=O)c1nc2cc3n(c(CC(C)C)c-2c1C)CC(C)=C3C | 4.3% | 14.3% | 56.2µM* | 1.2% | 3.6% | 5.2%
COc1ccc(Cl)c2sc(N(CCN(C)C)C(=O)CCS(=O)(=O)c3ccc(C)cc3)nc12 | -13.7% | . | -30.4% | . | 2.5% | -3.1%
C[C@@]12CC[C@H](O[C@@H]3O[C@H](CO)[C@@H](O)[C@H](O)[C@@H]3O)C[C@@H]1CC[C@H]1[C@H]2CC[C@@]2(C)[C@@H](C3=CCOC3=O)CC[C@]12O | . | 7.7% | . | . | . | .
Cc1[nH]c2ccccc2c1C(=O)COC(=O)c1ccc([N+](=O)[O-])s1 | 63.1µM* | -79.1% | . | 4.1% | -5.7% | -2.3%
COc1ccccc1NC(=O)CSc1nnc(-c2ccco2)o1 | 24.7% | -42.0% | 3.8% | 1.5% | 0.9% | 6.3%
COc1ccc(-n2nc3c(c2NC(=O)c2ccco2)CS(=O)(=O)C3)cc1 | -3.3% | -4.4% | 44.7µM* | 0.3% | 13.0% | -4.2%
SMILES | RE007 growth inh | NS1 inh | Sm TGR inh | LmPK inhibitor | SARS PLpro yeast | Tb PYK inh
Cc1cc(C)cc(NC(=O)c2ccccc2CC[N+](=O)[O-])c1 | -13.7% | 19.2% | 39.8µM* | 3.5% | 1.4% | -3.2%
CCc1ccc(NC(=O)CN2C(=O)CC(c3ccccc3)Sc3ccccc32)cc1 (configuration not stated) | . | . | -10.1% | . | . | -9.3%
COC(=O)c1c(NC(=O)Cc2coc3cc(C)ccc23)sc2c1CCCC2 | . | . | -0.2% | . | . | 2.3%
O=C(CCCSc1ccc(Cl)cc1)Nc1ccccc1O | 35.5µM* | -128.5% | -9.9% | -8.0% | -69.1% | 7.3%
CC(=O)N/N=C/c1ccc([N+](=O)[O-])o1 | . | . | . | . | . | -7.5%
COc1ccc(CCNCc2cc(C)n(-c3ccc(OC)cc3)c2C)cc1 | -11.5% | -4.4% | 50.1µM* | -0.6% | -3.0% | 14.5%
O=C(CN1C(=O)C2(SCC(=O)N2c2ccc(F)c(F)c2)c2ccccc21)NCCc1ccccc1 (configuration not stated) | . | . | 13.1% | . | . | -3.4%
CC(=O)c1sc(C(=O)O)c(-c2ccco2)c1-c1ccco1 | 8.6% | 6.6% | 20µM* | 14.2% | -0.8% | ?
CS(=O)(=O)NC1c2cccc3cccc(c23)C1Sc1nncn1/N=C/c1ccco1 (configuration not stated) | 0.1% | -5.9% | 50.1µM* | 1.7% | 7.4% | -8.3%
CCOC(=O)c1cnc(N(C)C)nc1SC(=N)N | . | -3.5% | . | . | . | .
COc1cccc(-n2c(Cn3nc(C(F)F)cc3C(F)F)n[nH]c2=S)c1 | -6.7% | 13.2% | -0.2% | -5.3% | -14.8% | ?
CCCC(CCC)C(N)=O | . | . | . | . | . | -9.7%
CCCCn1nnc(NC(=O)c2ccc(-c3cccc(Cl)c3)o2)n1 | 13.0% | -55.4% | 25.1µM* | 2.4% | -12.4% | -5.2%
CCC(C)C(N)C(=O)O (configuration not stated) | . | . | . | . | . | -8.6%
COC(=O)CCCC(=O)O | . | 2.8% | . | . | . | .
Cc1cccc(N2CCN(C(=O)C3CCN(S(=O)(=O)c4cccs4)CC3)CC2)c1C | . | . | 7.5% | . | . | -0.3%
O=C(c1ccc(Cl)c([N+](=O)[O-])c1)N1CCN(c2ccccn2)CC1 | 1.8% | -2.0% | 4.5% | 0.6% | 10.9% | -14.2%
Cc1oc(-c2ccc3c(c2)OCCO3)cc1C(=O)NC(Cc1ccccc1)C(=O)O (configuration not stated) | -8.1% | -1.8% | 35.5µM* | 7.6% | -1.1% | -18.2%
CNC(=O)c1nnsc1S(=O)(=O)c1ccc(Cl)cc1 | ? | . | 0.282µM* | 1.5% | -26.5% | -3.1%
C#CCNC(=O)C1=C[C@H](c2csc3ccccc23)C[C@H](OCCCCO)O1 | -6.1% | -2.8% | 44.7µM* | -0.5% | -1.7% | 2.0%
CC(=O)n1cc([C@H]2C=C(C(=O)N3CCN(Cc4ccccc4)CC3)O[C@@H](OCCCCO)C2)c2ccccc21 | -26.0% | -5.6% | 35.5µM* | -4.0% | -1.5% | -3.3%
CC(C)(C)CC(C)(C)c1cc(O)c(O)c(CN2CCCCC2)c1 | . | -4.1% | . | . | . | .
